Measured values: PubChem BioAssay (NCI)
Compounds without any hit were thinned out: in the full panel of roughly 83,000, 20% have a hit.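 Plates (96-well) were seeded with cells, treated with compound at one concentration, and incubated for 48 hours before percent growth was determined.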 Values without a mark were called inactive. Activity calls are given as the source filed them. How the source made its calls: active means growth percent below 10; inactive means the rest.

Legend:
Experiment in all cases: NCI-60 one-dose screen, 48 h (100 = growth as untreated, 0 = no growth, -100 = all killed)
Details in all cases: 10 µM unless noted
T-47D breast = test system: T-47D breast
BT-549 breast = test system: BT-549 breast
MDA-MB-435 melanoma = test system: MDA-MB-435 melanoma
SW-620 colon = test system: SW-620 colon
HCT-116 colon = test system: HCT-116 colon
HCC-2998 colon = test system: HCC-2998 colon
KM12 colon = test system: KM12 colon
MCF7 breast = test system: MCF7 breast

Structure (SMILES)	growth (T-47D breast)	growth (BT-549 breast)	growth (MDA-MB-435 melanoma)	growth (SW-620 colon)	growth (HCT-116 colon)	growth (HCC-2998 colon)	growth (KM12 colon)	growth (MCF7 breast)
O=S1(=O)NCCN1CCNc1nccc(-c2c(-c3cccc(O)c3)nc3sccn23)n1	106%	135%	34.7%	127%	97.8%	113%	108%	–
O=C(Nc1ccc(-n2ccc3c(NC(=O)c4ccccc4)nccc32)cc1)c1ccc(N2CCOCC2)c(C(F)(F)F)c1	28.2%	28.5%	33.6%	30.5%	6.59% (active)	40.8%	22.7%	–
C=CCOC(=O)C1=C(C)NC2=C(C(=O)CCC2)C1c1ccc(F)cc1 (configuration not stated)	89.4%	99.4%	101%	94.4%	–	104%	93.8%	95.6%
COc1cc2c(c(OC)c1O)C(=O)C(OC)C(c1ccc(O)c(O)c1)O2 (configuration not stated)	50.3%	-14.6% (active)	-23.8% (active)	22.6%	–	20.1%	8.81% (active)	11%
CCOC(=O)c1ccc2c(c1)nc(-c1ccc(Cl)cc1)n2-c1cc(C(C)(C)C)[nH]n1	49.3%	16.8%	-31.2% (active)	42.1%	–	56.1%	29.9%	9.39% (active)
CCOC(=O)c1ccc(NC(=O)CSC(N)=O)cc1	131%	93.8%	113%	103%	–	105%	111%	99.3%
Cc1ccc2c(C)c3c(ccc4ccccc43)c[n+]2c1	-8.02% (active)	37%	83.2%	83.1%	–	72.6%	28.6%	35.7%
CCOC(=O)N1C2CCC(C2)N1C(=O)OCC	108%	101%	113%	105%	103%	104%	112%	–
NNc1ccc(S(N)(=O)=O)cc1	89.4%	101%	104%	97.3%	–	86.8%	105%	98%
CCn1c(=O)c(C(=O)NCCCO)c(O)c2ccccc21	106%	150%	106%	106%	–	139%	120%	95.2%
CS(=O)(=O)c1ccc(C(=O)N/N=C/c2ccccc2O)cc1	52.4%	53%	59.7%	43.3%	29.1%	47.3%	34.1%	–
CC(=O)OC[C@H]1O[C@@H](n2c(=O)cc(N)[nH]c2=O)C(OC(C)=O)[C@@H]1OC(C)=O (some centres not stated)	96%	92.8%	101%	107%	103%	106%	111%	–
O=C(CCCCCCN1CC(=O)N2[C@@H](c3ccc(Cl)c(Cl)c3)c3[nH]c4ccccc4c3C[C@H]2C1=O)NO	27.9%	63.7%	47.3%	33%	–	61.9%	69.8%	29%
O=S(=O)(Cc1ccc(Cl)cc1Cl)c1ccc(Cl)cc1	47.5%	62.7%	-33.1% (active)	37.5%	–	–	33.6%	22.1%
CCN1C(=O)N(CC)C2C1NC(=O)N2/N=C/C=C/c1ccccc1 (configuration not stated)	34.2%	52.1%	-2.78% (active)	24.2%	–	64.2%	23.4%	12%
O=C(C(=O)N1CCCC1)c1cn(CCCn2cc(C(=O)C(=O)N3CCCC3)c3cc(Br)ccc32)c2ccc(Br)cc12	70.8%	84.7%	74.3%	85.5%	–	81.6%	86.2%	61.6%
O/N=C/c1ccncc1	97.3%	117%	100%	102%	–	–	105%	97.3%
Cc1ccc(C)c(NC(=O)c2sc3c(=O)[nH]cnc3c2C)c1	86.9%	80.2%	-36% (active)	42.8%	–	87.7%	46.2%	62.8%
CN(C)c1ccc(C2(Cl)c3ccccc3N(C)c3ccccc32)cc1	33.5%	71.9%	46.7%	21.6%	5.46% (active)	77.4%	36.7%	–
c1ccc2c(N=NSc3ncnc4nc[nH]c34)c3ccccc3nc2c1	-23.7% (active)	27.9%	5.09% (active)	-27.6% (active)	–	–	9.38% (active)	-27.7% (active)
COc1ccc(C(=O)C(CN(C)C)c2ccc(OC)cc2)cc1 (configuration not stated)	56.7%	2.74% (active)	43.8%	11.9%	–	117%	78%	18.5%
COc1ccc2c(c1)C1=NN(C(=O)CO)[C@H](c3ccc(OC(F)(F)F)cc3)[C@@H]1CC2	82.1%	127%	116%	109%	–	91.9%	102%	83.2%
CCOC(=O)Nc1ccc2nc(Sc3ccc(Cl)cc3)sc2c1	36.4%	58.5%	1.41% (active)	29%	–	57.1%	26.9%	16.7%
NC(=O)N/N=C\c1ccc([N+](=O)[O-])o1	101%	106%	102%	96.9%	–	104%	98.1%	94.6%
COc1cc(NC(=O)CSc2nc3ccc(Cl)cc3c(=O)n2-c2ccccc2)cc(OC)c1OC	85.4%	78.9%	101%	101%	–	106%	100%	99.1%
